Screening data: PubChem, National Center for Advancing Translational Sciences (NCATS)
HCMV inh = qHTS Assay for inhibitors of the human cytomegalovirus (HCMV); HFF cells, HCMV-luciferase reporter, 72 h; active compounds read low; 410,000 compounds, 4.5% hits; activity change, negative = inhibition, % at 57.5 µM; AID 1259415, 2018; in the data active = activity change below about -60%; inconclusive = no clear call, values can overlap the other calls; inactive = above about -39%
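Human foreskin fibroblasts infected with luciferase-reporter HCMV at MOI 1 PFU/cell, compounds at two doses. Luciferase measured 72 h post infection; normalized to buffer-only basal and Salinomycin (10uM) controls.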
Pf growth 96h = Primary qHTS for delayed death inhibitors of the malarial parasite plastid, 96 hour incubation | Potency, µM (highest dose often 28.7 µM), inactives show at the top dose activity change, negative = inhibition, actives largely listed as inhibitors | AID 504834, 2011 | 320,000 compounds, 6.9% hits | P. falciparum luciferase reporter growth, 96 h; note: potency is the fitted concentration of half-maximal effect
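Parasite growth measured via integrated firefly luciferase reporter in P. falciparum. Infected erythrocytes at 2% hematocrit, 0.05% parasitemia final were treated 96 hours at 37 C under 5% CO2, and luminescence was read.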
Sm TGR block = qHTS Assay for the Inhibitors of Schistosoma Mansoni Peroxiredoxins; Schistosoma mansoni thioredoxin glutathione reductase (TGR), Q962Y6; purified TGR, DTNB reduction, TNB absorbance 405 nm; Potency, µM (top dose mostly 114 µM), without a hit: top-dose activity change, negative = inhibition, most hits filed as inhibitors; 360,000 compounds, 3% hits; note: potency is the fitted concentration of half-maximal effect; nearly all actives have a fitted effect of over 60% in size
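First, TGR (20 nM dispensed) and NADPH were mixed with compound. Second, a 15 min room-temperature incubation followed. Third, further NADPH and then DTNB were added to start the reaction. Finally, TNB absorbance was monitored kinetically.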
Pf growth 48h = Primary qHTS for delayed death inhibitors of the malarial parasite plastid, 48 hour incubation; P. falciparum luciferase growth in erythrocytes, 48 h; Potency, µM (top dose mostly 28.7 µM), without a hit: at the top dose activity change, negative = inhibition, actives largely listed as inhibitors; 310,000 compounds, 5.9% hits; note: potency is the fitted concentration of half-maximal effect
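First compound was added to culture medium, then infected red cells at 0.1% parasitemia and 2% hematocrit (final). After incubation at 37 C under 5% CO2, luciferase detection reagent was dispensed and light output recorded.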
FBPA Giardia inh = qHTS Assay for Inhibitors of Fructose-1,6-bisphosphate Aldolase from Giardia Lamblia; A8B2U2; purified Giardia FBPA; Potency, µM (series often up to 59.6 µM), for the others: at the highest dose activity, negative = inhibition, usual class: inhibitors; 290,000 compounds, 0.71% hits; note: potency is the fitted concentration of half-maximal effect; nearly all actives have a fitted effect of over 55% in size
Target sequence (A8B2U2 whole entry, looked up): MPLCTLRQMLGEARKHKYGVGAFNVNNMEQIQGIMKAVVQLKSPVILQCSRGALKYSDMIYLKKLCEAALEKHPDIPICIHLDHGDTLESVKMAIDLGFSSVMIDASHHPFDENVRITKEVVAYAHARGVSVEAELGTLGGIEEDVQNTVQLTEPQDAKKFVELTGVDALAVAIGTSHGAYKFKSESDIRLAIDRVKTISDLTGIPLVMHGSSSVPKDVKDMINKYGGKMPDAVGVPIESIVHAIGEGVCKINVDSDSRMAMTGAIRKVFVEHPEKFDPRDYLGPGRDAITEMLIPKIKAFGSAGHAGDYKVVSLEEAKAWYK
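Giardia FBPA (40 nM reagent) was preincubated 10 min at RT with compound (up to 57.5 uM final), then substrate plus GAPDH/TPI/NAD/arsenate coupling system with diaphorase/resazurin was added; resorufin fluorescence (525/598 nm) was read after 20 min.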
* hit, by the source's call. Hits are enriched below; roughly 14% of the tested compounds scored in any of these assays. Unless noted, calls come from the whole dose curve; as a rule, active = well fitted curve in the direction sought with a large enough effect; inconclusive = small, poorly fitted or top-dose-only effect, or another doubt; inactive = no such curve, though single readings can be large; an effect the other way counts as inactive or inconclusive. % is set by controls: 0 for no effect and ±100 for the full control effect.

What do the screens show for `COc1ccc(Sc2cccc3c2S(=O)(=O)N(C2CC2)C[C@@H](COCc2ccccc2)O3)cc1OC`?
HCMV inh: -40

Results for O=C(Cn1cc(SCc2ccc(C(F)(F)F)cc2)c2ccccc21)N1CCCC1 ?
HCMV inh: -23; Sm TGR block: 7%

What do the screens show for `COc1cc2cc[n+](Cc3ccc([N+](=O)[O-])cc3)cc2cc1OC`?
HCMV inh: -13; Pf growth 96h: 3.3µM*; Sm TGR block: -15%; Pf growth 48h: 4.7µM*; FBPA Giardia inh: -1%

Results for CCCc1nc(NCCO)c(C#N)c2c1CCCC2 ?
HCMV inh: -8; Pf growth 96h: -2%; Sm TGR block: -3%; Pf growth 48h: 20%; FBPA Giardia inh: 5%

How did O=C(Cc1c(Cl)cccc1Cl)OCC(=O)c1ccc[nH]1 do in these assays?
HCMV inh: -3

What do the screens show for `COc1ccc(-c2cc(OC(=O)c3ccc(F)cc3)c3c(C)oc(C)c3c(=O)c2)cc1`?
Pf growth 96h: 10µM*; Sm TGR block: 35µM*; Pf growth 48h: inconclusive; FBPA Giardia inh: inconclusive

What do the screens show for `CCN(CC(=O)Nc1ccc(NC(C)=O)cc1)CC(=O)Nc1cccc(Cl)c1`?
HCMV inh: 15; Pf growth 96h: -1%; Sm TGR block: -10%; Pf growth 48h: 9%; FBPA Giardia inh: -5%

How did CC(C)Oc1ccc(Nc2cc3c(cn2)cc(-c2cnn(C)c2)n3C)cc1 do in these assays?
HCMV inh: 9

What do the screens show for `S=C1Cc2ccccc2N1`?
HCMV inh: -83*; Pf growth 96h: inconclusive; Sm TGR block: -27%; Pf growth 48h: inconclusive; FBPA Giardia inh: -17%

What do the screens show for `Cn1c(N)c(C(=O)COC(=O)COc2ccccc2Cl)c(=O)n(C)c1=O`?
HCMV inh: inconclusive; Pf growth 96h: 35%; Sm TGR block: -4%; Pf growth 48h: 13%

Results for Cc1cc(/C=C2\SC(=Nc3ccccc3)NC2=O)c(C)n1-c1ccc(S(N)(=O)=O)cc1 ?
HCMV inh: -96*; Pf growth 96h: inconclusive; Sm TGR block: inconclusive; Pf growth 48h: 4.1µM*; FBPA Giardia inh: -13%

How did C=CCc1cccc2cc(C(=O)NCc3cccnc3)c(=O)oc12 do in these assays?
HCMV inh: 8; Pf growth 96h: -2%; Sm TGR block: 7%; Pf growth 48h: 8%; FBPA Giardia inh: 1%

What do the screens show for `COc1ccc(S(=O)(=O)NCC(c2ccco2)N2CCN(c3ccccc3F)CC2)cc1C` (centres undefined)?
HCMV inh: 31; Sm TGR block: 4%

How did C=CCn1c(SCC(=O)NC2CCCCC2)nnc1-c1cccnc1 do in these assays?
HCMV inh: -12; Pf growth 96h: 78%; Sm TGR block: 4%; Pf growth 48h: -8%; FBPA Giardia inh: 13%

What do the screens show for `O=C(NC1CCCCC1)c1ccc(CSc2nc3ccncc3n2Cc2ccc(F)cc2)cc1`?
HCMV inh: -28; Sm TGR block: -12%

How did Cc1cc(N=NC(=O)c2ccccc2O)c2ccccc2c1O do in these assays?
HCMV inh: -73*; Pf growth 96h: inconclusive; Sm TGR block: 9%; Pf growth 48h: 55%; FBPA Giardia inh: inconclusive

What do the screens show for `C/C=C/C(=O)Nc1cccc(C2=NOC3(C2)C[C@@H](C(N)=O)N(C(=O)c2cc([N+](=O)[O-])cc([N+](=O)[O-])c2C)C3)c1` (some centres undefined)?
HCMV inh: -74*; Pf growth 96h: inconclusive; Sm TGR block: 3%; Pf growth 48h: inconclusive; FBPA Giardia inh: -11%

What do the screens show for `Cc1ccc(N2C(=O)[C@@H]3C(c4ccc(F)cc4)=NO[C@@H]3C2=O)cc1`?
HCMV inh: -35; Pf growth 96h: 57%; Sm TGR block: -8%; Pf growth 48h: 46%; FBPA Giardia inh: 4%

What do the screens show for `Cn1cccc1Cc1nnc(SCC(=O)Nc2ccc3c(c2)OCCO3)n1CCc1ccccc1`?
HCMV inh: 10; Pf growth 96h: 12µM*; Sm TGR block: 4%; FBPA Giardia inh: -1%

Results for CCC(C)c1ccc(NC(=O)c2c([N+](=O)[O-])cnn2CC)cc1 (centres undefined) ?
HCMV inh: -24; Pf growth 96h: 5.2µM*; Sm TGR block: 0%; Pf growth 48h: -47%; FBPA Giardia inh: 2%

How did Cc1ccc(CN2C(=O)C3CCCN3c3ccc(S(=O)(=O)N4CCOCC4)cc32)cc1 (centres undefined) do in these assays?
Pf growth 96h: 1.7µM*; Sm TGR block: -1%; Pf growth 48h: 4.7µM*; FBPA Giardia inh: -8%

How did Cn1cc(-c2ccc3c(c2)OCO3)c2ccccc21 do in these assays?
HCMV inh: -2

How did COc1ccccc1NC(=O)Cn1c(O)c(N=NC(=O)c2ccccc2O)c2ccccc21 do in these assays?
HCMV inh: -107*; Pf growth 96h: 27%; Sm TGR block: 1%; Pf growth 48h: 7%; FBPA Giardia inh: -9%

What do the screens show for `CCCn1c(C)nc2cc(Cl)c(N3CCN(c4nc(-c5ccc(C)cc5)cs4)CC3)cc21`?
HCMV inh: -39; Pf growth 96h: 5.2µM*; Sm TGR block: -28%; Pf growth 48h: 8.3µM*; FBPA Giardia inh: -5%

How did Cc1ccc(C(C)C)c(O)c1C(=O)O do in these assays?
HCMV inh: -63*

Results for COc1ccc(Cl)cc1NC(=O)CCS(=O)(=O)c1nc(-c2cccs2)cc(C(F)(F)F)n1 ?
HCMV inh: -94*; Sm TGR block: -27%

What do the screens show for `O=C(CCc1ccccc1)NC1CC(=O)N(c2ccccc2)C1` (centres undefined)?
HCMV inh: 16; Sm TGR block: 6%

How did O=C(O)c1ccccc1SC1CC(=O)N(c2cccc3ccccc23)C1=O (centres undefined) do in these assays?
HCMV inh: -33; Pf growth 96h: 60%; Sm TGR block: 1.8µM*; Pf growth 48h: 2.1µM*; FBPA Giardia inh: 3%

What do the screens show for `Cc1ccc2nc(-c3cccc(SC4CCCCC4)c3)c(NC3CCCCC3)n2c1`?
HCMV inh: -12

How did Cc1cccc(C)c1NC(=O)CN1CCCCCC1 do in these assays?
HCMV inh: -12; Pf growth 96h: inconclusive; Pf growth 48h: -2%
